Records with an inconclusive call do not appear. Values without a mark were called inactive. The source made the active and inactive calls. Calls come from the whole dose curve.

The nature of the assay: VSV-G qHTS counterscreen for inhibitors of SARS-S pseudo-typed particle cell entry. As to conditions: VSV-G pseudotyped particle entry counterscreen, luciferase; series mostly up to 57.1 µM; activity, negative = inhibition: at the top concentration.
As for `O=C1CCc2ccc(OCCCCN3CCN(c4cccc(Cl)c4Cl)CC3)cc2N1`, the Potency is 19.2 µM (active).

Consider `Cc1nnc2n1-c1sc(CCc3ccc(CC(C)C)cc3)cc1C(c1ccccc1Cl)=NC2C` (stereo not given), for which the Potency was 27.1 µM (active).

For the molecule `CN(C)CCOC(c1ccccc1)c1ccc(Br)cc1` (stereo not given), the “activity, negative = inhibition” value was 0%.

With `CNC(=O)c1cc(Oc2ccc(NC(=O)Nc3ccc(Cl)c(C(F)(F)F)c3)c(F)c2)ccn1`, the Potency was 10.8 µM (active).

For the molecule `CCCN1C[C@H](C)[C@@H](O)[C@](C)(O)[C@@H](CC)OC(=O)[C@H](C)[C@@H](O[C@H]2C[C@@](C)(OC)[C@@H](O)[C@H](C)O2)C(C)[C@@H](O[C@@H]2O[C@H](C)C[C@H](N(C)C)[C@H]2O)[C@](C)(O)C[C@H]1C` (stereo not given in full), the “activity, negative = inhibition” value is -19.8%.

Turning to `COc1ccc2cc1Oc1ccc(cc1)C[C@H]1c3c(cc4c(c3Oc3cc5c(cc3OC)CCN(C)[C@@H]5C2)OCO4)CCN1C`, the Potency was 21.5 µM (active).

For the molecule `CCCCCCCCCCCC[n+]1ccc2ccccc2c1`, the Potency is 1.92 µM (active).

Consider `COc1cc([C@@H]2c3cc4c(cc3C(O[C@@H]3O[C@@H]5CO[C@@H](c6cccs6)OC5[C@H](O)[C@H]3O)C3COC(=O)[C@@H]32)OCO4)cc(OC)c1O` (stereo not given in full), for which the Potency is 0.857 µM (active).

For the molecule `CC(CN(C)C)CN1c2ccccc2CCc2ccccc21` (stereo not given), the “activity, negative = inhibition” value was -27.2%.

In the case of `Cc1cn([C@H]2C[C@H](N=[N+]=[N-])[C@@H](CO)O2)c(=O)[nH]c1=O`, the Potency was 3.41 µM (active).

Regarding `CC(C)OC(=O)OCOP(=O)(CO[C@H](C)Cn1cnc2c(N)ncnc21)OCOC(=O)OC(C)C`, the Potency was 0.0961 µM (active).

Consider `COC(=O)C1=C(C)NC(C)=C(C(=O)OCC(C)C)C1c1ccccc1[N+](=O)[O-]` (stereo not given), for which the Potency is 24.1 µM (active).

Turning to `Cc1c(N)nc(C(CC(N)=O)NCC(N)C(N)=O)nc1C(=O)NC(C(=O)NC(C)C(O)C(C)C(=O)NC(C(=O)NCCc1nc(-c2nc(C(=O)NCCCN[C@@H](C)c3ccccc3)cs2)cs1)C(C)O)C(O[C@@H]1O[C@@H](CO)[C@@H](O)[C@H](O)[C@@H]1O[C@H]1O[C@H](CO)[C@@H](O)[C@H](OC(N)=O)[C@@H]1O)c1cnc[nH]1` (stereo not given in full), the Potency was 0.304 µM (active).

As to `CC(=O)Oc1ccccc1C(=O)Nc1ncc([N+](=O)[O-])s1`, the Potency was 6.81 µM (active).

Turning to `CCC(C)(C)C(=O)O[C@H]1C[C@@H](C)C=C2C=C[C@H](C)[C@H](CC[C@@H]3C[C@@H](O)CC(=O)O3)[C@H]21`, the Potency is 1.21 µM (active).

Turning to `Oc1c(Cl)cc(Cl)c(Cl)c1Cc1c(O)c(Cl)cc(Cl)c1Cl`, the Potency was 2.71 µM (active).

Take `C=C1c2c(Cl)ccc(O)c2C(O)=C2C(=O)[C@@]3(O)C(O)=C(C(N)=O)C(=O)[C@@H](N(C)C)[C@@H]3[C@@H](O)[C@H]12`: the Potency was 15.2 µM (active).

Regarding `CC(C)(C)c1ccc(C(=O)CCCN2CCC(OC(c3ccccc3)c3ccccc3)CC2)cc1`, the Potency is 27.1 µM (active).

Take `Cc1nnc(C(=O)NC(C)(C)c2nc(C(=O)NCc3ccc(F)cc3)c(O)c(=O)n2C)o1`: the Potency is 0.0171 µM (active).

As to `C=C(C)[C@H]1Cc2c(ccc3c2O[C@@H]2COc4cc(OC)c(OC)cc4[C@@H]2C3=O)O1`, the Potency is 0.0383 µM (active).

Take `O=C(Nc1ccc(Cl)cc1)Nc1ccc(Cl)c(C(F)(F)F)c1`: the Potency was 9.61 µM (active).

With `CO[C@@]12[C@H](COC(N)=O)C3=C(C(=O)C(C)=C(N)C3=O)N1C[C@@H]1N[C@@H]12`, the Potency is 3.41 µM (active).

As to `CCCCCCCCCCCCCC[n+]1ccc(C)cc1`, the Potency was 1.92 µM (active).

Consider `O=c1c(C2CC(c3ccc(-c4ccc(Br)cc4)cc3)Cc3ccccc32)c(O)sc2ccccc12` (stereo not given), for which the Potency was 15.2 µM (active).

As for `COC(=O)C[C@](O)(CCCC(C)(C)O)C(=O)O[C@@H]1C(OC)=C[C@]23CCCN2CCc2cc4c(cc2[C@H]13)OCO4`, the Potency is 1.36 µM (active).

On to `CCc1c2c(nc3ccc(OC(=O)N4CCC(N5CCCCC5)CC4)cc13)-c1cc3c(c(=O)n1C2)COC(=O)[C@]3(O)CC`, for which the “activity, negative = inhibition” value was 0%.

For the molecule `Nc1nc(Cl)nc2c1ncn2C1CC(O)C(CO)O1` (stereo not given), the Potency was 5.41 µM (active).

`COc1cc2c(cc1Cc1cccc(Cl)c1F)c(=O)c(C(=O)O)cn2[C@H](CO)C(C)C`: the Potency was 0.215 µM (active).

In the case of `Cc1cc(-n2c(=O)[nH]c(=O)n(C)c2=O)ccc1Oc1ccc(S(=O)(=O)C(F)(F)F)cc1`, the Potency was 19.2 µM (active).

For the molecule `Cc1oncc1C(=O)Nc1ccc(C(F)(F)F)cc1`, the “activity, negative = inhibition” value is 0%.

For `CC(C)(C)C(=O)OCOP(=O)(COCCn1cnc2c(N)ncnc21)OCOC(=O)C(C)(C)C`, the Potency was 0.0681 µM (active).

Turning to `C[C@@H](c1nc(-c2ccc(C#N)cc2)cs1)[C@](O)(Cn1cncn1)c1cc(F)ccc1F`, the Potency was 21.5 µM (active).

`CC(C)OC(=O)[C@H](C)N[P@](=O)(CO[C@H](C)Cn1cnc2c(N)ncnc21)Oc1ccccc1`: the Potency is 0.242 µM (active).

Regarding `CC[C@@]1(O)C(=O)OCc2c1cc1n(c2=O)Cc2cc3c([N+](=O)[O-])cccc3nc2-1`, the Potency is 0.124 µM (active).

Turning to `CC(=O)N1CCN(c2ccc(OC[C@H]3CO[C@](Cn4ccnc4)(c4ccc(Cl)cc4Cl)O3)cc2)CC1`, the Potency was 19.2 µM (active).

Source of the values: PubChem BioAssay AID1494158 (National Center for Advancing Translational Sciences (NCATS), 2020).
